Measurements taken from ChEMBL document CHEMBL2218924, “A broad activity screen in support of a chemogenomic map for kinase signalling research and drug discovery” (Biochem J, 2013).

Molecular target: Death-associated protein kinase 1 (Homo sapiens) (UniProt P53355)
Conditions: at 1 µM

Chain of Death-associated protein kinase 1 (Homo sapiens) (P53355 whole entry, looked up): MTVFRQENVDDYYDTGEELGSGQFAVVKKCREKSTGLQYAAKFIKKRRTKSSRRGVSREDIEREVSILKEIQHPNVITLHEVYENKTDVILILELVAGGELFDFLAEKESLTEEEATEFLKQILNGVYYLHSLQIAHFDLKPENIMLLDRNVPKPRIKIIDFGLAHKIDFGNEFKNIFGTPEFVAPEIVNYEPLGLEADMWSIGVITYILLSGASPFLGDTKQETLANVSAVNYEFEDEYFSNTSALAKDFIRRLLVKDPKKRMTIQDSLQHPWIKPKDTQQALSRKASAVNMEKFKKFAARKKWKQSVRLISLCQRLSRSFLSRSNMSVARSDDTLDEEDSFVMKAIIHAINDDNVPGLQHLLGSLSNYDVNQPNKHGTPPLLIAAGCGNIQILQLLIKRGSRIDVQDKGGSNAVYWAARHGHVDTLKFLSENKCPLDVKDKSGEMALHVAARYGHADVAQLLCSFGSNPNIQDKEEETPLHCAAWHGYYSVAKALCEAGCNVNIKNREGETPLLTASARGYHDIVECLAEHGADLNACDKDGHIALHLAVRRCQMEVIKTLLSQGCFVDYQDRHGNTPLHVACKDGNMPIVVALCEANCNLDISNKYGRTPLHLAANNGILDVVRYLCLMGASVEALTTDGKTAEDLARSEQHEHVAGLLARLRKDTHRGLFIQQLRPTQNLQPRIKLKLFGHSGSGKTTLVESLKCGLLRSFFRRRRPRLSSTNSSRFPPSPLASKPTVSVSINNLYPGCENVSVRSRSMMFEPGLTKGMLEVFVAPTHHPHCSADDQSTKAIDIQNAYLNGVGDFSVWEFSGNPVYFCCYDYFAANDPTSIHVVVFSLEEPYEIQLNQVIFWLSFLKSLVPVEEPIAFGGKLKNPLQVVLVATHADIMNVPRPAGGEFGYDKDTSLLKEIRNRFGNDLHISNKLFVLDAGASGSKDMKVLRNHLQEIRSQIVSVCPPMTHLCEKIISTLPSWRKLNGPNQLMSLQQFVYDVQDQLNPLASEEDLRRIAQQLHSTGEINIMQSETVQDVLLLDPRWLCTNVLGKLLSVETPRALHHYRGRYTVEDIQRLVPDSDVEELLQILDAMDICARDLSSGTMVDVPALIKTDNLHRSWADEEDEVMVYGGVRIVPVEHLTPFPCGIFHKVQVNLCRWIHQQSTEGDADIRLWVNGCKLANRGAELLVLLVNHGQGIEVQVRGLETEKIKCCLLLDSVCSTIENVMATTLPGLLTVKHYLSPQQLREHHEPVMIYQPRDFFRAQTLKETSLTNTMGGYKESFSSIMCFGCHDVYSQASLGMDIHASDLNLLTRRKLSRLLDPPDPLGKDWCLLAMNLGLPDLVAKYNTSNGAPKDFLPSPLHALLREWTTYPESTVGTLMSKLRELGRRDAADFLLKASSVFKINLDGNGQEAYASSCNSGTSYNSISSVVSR

Compound | residual activity [%]
CO[C@H]1C[C@@H]2CC[C@@H](C)[C@@](O)(O2)C(=O)C(=O)N2CCCC[C@H]2C(=O)O[C@H]([C@H](C)C[C@@H]2CC[C@@H](O)[C@H](OC)C2)CC(=O)[C@H](C)/C=C(\C)[C@@H](O)[C@@H](OC)C(=O)[C@H](C)C[C@H](C)/C=C/C=C/C=C/1C | 95
Cc1cncc2cccc(S(=O)(=O)N3CCCN(C(=O)CN)C[C@H]3C)c12 | 88
Oc1cccc(-c2nc(N3CCOCC3)c3oc4ncccc4c3n2)c1 | 99
CO[C@H]1[C@@H](OC)C[C@H](C)[C@@H](OC)C2=CC(=O)C=C(NC(=O)/C(C)=C/C=C/[C@H](OC)[C@@H](OC(N)=O)/C(C)=C/[C@@H]1C)C2=O | 96
COc1ccc(S(=O)(=O)N(CCO)c2ccccc2CN(C)C/C=C/c2ccc(Cl)cc2)cc1 | 86
Fc1ccc(-c2nc3n(c2-c2ccncc2)CCS3)cc1 | 85
CC(C)n1cnc2/c(=N/c3cccc(Cl)c3)nc(NCCO)[nH]c21 | 89
Cc1cccc(-c2[nH]c(C(C)(C)C)nc2-c2ccc3c(c2)OCO3)n1 | 79
O=c1cc(N2CCNCC2)oc2c(-c3ccccc3)cccc12 | 96
Nc1n[nH]c2nc3ccccc3nc12 | 94
Oc1n[nH]c2nnc(-c3c(-c4ccccc4)nn4ccccc34)cc12 | 52
c1ccc(-c2n[nH]cc2-c2ccnc3ccccc23)nc1 | 91
Ic1cccc(CSc2nnc(-c3ccncc3)o2)c1 | 90
Nc1ncnc2c1c(-c1ccc(Oc3ccccc3)cc1)cn2C1CCCC1 | 91
CCOC(=O)c1c(C)[nH]c(/C=C2\C(=O)Nc3ccccc32)c1C | 83
O=Nc1c(-c2c(O)[nH]c3ccccc23)[nH]c2ccccc12 | 91
Nc1ncnc2c1cnn2-c1ccccc1 | 84
COc1cc2ncnc(Nc3ccc(O)c(Br)c3)c2cc1OC | 88
CCC(=O)Nc1ccc2ncnc(Nc3cccc(Br)c3)c2c1 | 80
CC(=O)c1ccc(N2CCOCC2)cc1O | 111
CC(C)(C)c1nc2c3ccc(F)cc3c3c(=O)[nH]ccc3c2[nH]1 | 8
Cn1sc(=O)n(Cc2ccccc2)c1=O | 80
COc1cc2ncnc(Nc3ccc(NC(=O)c4ccccc4)cc3)c2cc1OC | 95
COc1ccc(C(=O)Nc2sc3c(c2C(N)=O)CCCC3)cc1OC | 93
O=C(Nc1cccc(Nc2nccc(Nc3cccc(C(F)(F)F)c3)n2)c1)C1CC1 | 98
CCN1/C(=C/C(C)=O)Sc2ccc(OC)cc21 | 81
O=C1Nc2ccc(Cl)cc2/C1=C/c1cc(Cl)c(O)c(Cl)c1 | 79
COc1cccc(-c2cc(=O)c3ccccc3o2)c1N | 81
NC(=O)c1ccc(-c2nc(-c3ccc4c(c3)OCCO4)c(-c3ccccn3)[nH]2)cc1 | 86
CCN(CC)CCNC(=O)c1c(C)[nH]c(/C=C2\C(=O)Nc3ccc(Cl)cc32)c1C | 75
